According to PubChem BioAssay AID652058 (Broad Institute, 2013):
Among all 1,200 compounds or so, about 870 (72%) were called active. Inconclusive results (about 3%) are left out.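 Rule for the calls: active = every test run fits a falling curve whose half-maximal concentration is at most twice the top valid dose; inconclusive = runs disagree, or flat 30 to 70% inhibition, or poor fit; inactive = every run inactive: flat, rising or weaker potency.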 The set was probably picked from earlier hits. The list is a sample of the results. Entries with a potency or affinity are not part of this list.

Assay: ZM109 Env clade C HIV-1 fusion inhibitors, dose response, HeLa effector, CEM target cells, luciferase, cherry-pick (AID 652058)
Details: HeLa Env/CEM cell fusion, 16-24 h; series mostly up to 35 µM

Activity change, negative = inhibition, inactive:
CCOC(=O)c1cnc2ccc(OCC)cc2c1NCc1ccccc1OC
COc1ccc(NC(=O)C2(C)CCN2Cc2ccccc2OC(F)F)cc1OC (centres undefined)
COc1ccc(OC2C(=O)N(Cc3ccc4c(c3)OCO4)C2c2cccs2)cc1 (centres undefined)
Cc1cc(C(=O)N2CCC(C(=O)O)CC2)c(C(F)(F)F)o1
CCOc1ccc(OCc2cccc(C(=O)N/N=C/c3cccnc3)c2)cc1
CCCOc1ccc(C(F)(F)F)cc1NC(=O)CCc1c(C)noc1C
Cc1ccc(C)c(CNc2ccc(S(=O)(=O)N3CCCCC3)cc2)c1
Cc1ccc(S(=O)(=O)N[C@H]2C=C[C@H](CC(=O)N3CCC(Cc4ccccc4)CC3)O[C@H]2CO)cc1
CCCNC(=O)C[C@H]1C[C@H]2c3cc(NC(=O)CN(C)C)ccc3O[C@H]2[C@@H](CO)O1
O=C(C[C@@H]1C[C@H]2c3cc(NC(=O)Nc4ccc(F)cc4)ccc3O[C@H]2[C@H](CO)O1)NCC1CC1
CN1CCN(C(=O)C[C@H]2C[C@@H]3c4cc(NS(C)(=O)=O)ccc4O[C@@H]3[C@H](CO)O2)CC1
O=C(C[C@@H]1C[C@H]2c3cc(NC(=O)NC4CCCCC4)ccc3O[C@H]2[C@@H](CO)O1)NCc1ccncc1
O=C(Nc1ccc(F)cc1)Nc1ccc2c(c1)[C@H]1C[C@@H](CC(=O)N3CCCCC3)O[C@H](CO)[C@H]1O2
CCCNC(=O)C[C@H]1C[C@H]2c3cc(NC(=O)CN(C)C)ccc3O[C@H]2[C@H](CO)O1
O=C1c2cccnc2C(Nc2ccc(S(=O)(=O)N3CCCCC3)cc2)N1Cc1ccccc1 (centres undefined)
COc1ccc(COC(=O)C2=C(C)NC(=O)NC2c2ccc(OC)cc2)cc1 (centres undefined)
Cc1cccc(NC(=O)C2CCN(S(=O)(=O)c3ccc4c(c3)OCCCO4)CC2)n1
CCc1ccc(-c2nc(CN3CCC(C(=O)NCCc4ccc(OC)c(OC)c4)CC3)c(C)o2)cc1
O=C(Nc1ccc(N2CCN(C(=O)c3ccccc3)CC2)c(Cl)c1)c1cccnc1
COc1ccccc1CCNCc1ccc(OC)c(OCc2ccccc2)c1
CCN1C(=O)[C@H]2[C@@H](c3ccc(C(F)(F)F)cc3)N[C@]3(CCCN(Cc4ccccc4)C3=O)[C@H]2C1=O
Cc1ccc(-n2nc3c(c2NC(=O)c2ccco2)CS(=O)C3)cc1 (centres undefined)
FC(F)(F)c1nc(-c2cccs2)ncc1-c1nnnn1-c1ccc(Cl)cc1
Cc1ccc(S(=O)(=O)Nc2ccc3c(c2)C(=O)N([C@H](C)CO)C[C@@H](C)[C@H](CN(C)S(=O)(=O)c2ccc(F)cc2)O3)cc1
C[C@H](CO)N1C[C@H](C)[C@H](CN(C)S(=O)(=O)c2ccc(F)cc2)Oc2ccc(NS(=O)(=O)c3ccccc3)cc2CC1=O
C=CCN1C(=S)CC(c2ccccc2)=Nc2ccccc21
CC1CCCN(C(=O)c2ccc(S(=O)(=O)N3CCC(c4nc5ccccc5s4)CC3)cc2)C1 (centres undefined)
CS(=O)(=O)Nc1ccc2c(c1)[C@@H]1C[C@@H](CC(=O)N3CCc4ccccc4C3)O[C@H](CO)[C@@H]1O2
CS(=O)(=O)Nc1ccc2c(c1)[C@H]1C[C@H](CC(=O)NCc3ccc(-c4ccccc4)cc3)O[C@H](CO)[C@H]1O2
CS(=O)(=O)Nc1ccc2c(c1)[C@H]1C[C@H](CC(=O)N3CCc4ccccc4C3)O[C@H](CO)[C@H]1O2
CCN(c1nc(N)c(C(=O)N=C(N)N)nc1Cl)C(C)C
CCN(CC)CCN(C(=O)c1cc(Cl)sc1Cl)c1nc2cc3c(cc2s1)OCO3
CCC(=O)N(C)C(c1ccccc1Cl)c1nnnn1-c1c(C)cccc1C (centres undefined)
O=C(O)C[C@@H]1C=C[C@H](NC(=O)Nc2ccccc2)[C@H](CO)O1
O=C(O)C[C@@H]1C=C[C@@H](NC(=O)Nc2ccccc2)[C@H](CO)O1
Cc1nc2ccccc2c2oc(C(=O)NCc3ccc4c(c3)OCO4)cc12
O=C(Nc1ccc(Cl)cc1)C1CCCN(C2=NS(=O)(=O)c3ccccc32)C1 (centres undefined)
C[C@H]1CN([C@@H](C)CO)C(=O)Cc2cc(NS(=O)(=O)c3ccccc3)ccc2O[C@@H]1CN(C)Cc1ccc(Cl)c(Cl)c1
COc1cc(-c2c(-c3cc(OC)c(OC)c(OC)c3)noc2C)ccc1F
CC1Cc2cc(-c3csc(NC(=O)Cc4cccs4)n3)ccc2N1S(C)(=O)=O (centres undefined)
COCCCn1c(-c2ccc(S(=O)(=O)N3CCOCC3)cc2)csc1=Nc1ccccc1
O=C(Nc1nc(COc2ccccc2)cs1)C12CC3CC(CC(C3)C1)C2
COc1ccc(S(=O)(=O)n2ccc(-c3ccc(OCCN(C)c4ccccn4)cc3)n2)cc1
O=C(c1ccccc1F)N1CCN(Cc2cccc(Cl)c2)CC1
COc1ccccc1S(=O)(=O)Cc1ccc(C(=O)N2CCN(c3cccc(Cl)c3)CC2)o1
COc1ccc(OCC(=O)Nc2ccccc2N2CCCCC2)cc1
CCOC(=O)C1CCN(C(=O)c2ccc3c(c2)C(=O)N(c2ccccc2C)C3=O)CC1
Cc1cc(Cl)ccc1OCC(=O)NNC(=O)C1CSC2(C)CCC(=O)N12 (centres undefined)
CS(=O)(=O)N1CCN(c2ccccc2NC(=O)C(c2ccccc2)c2ccccc2)CC1
O=C(c1ccc(Cl)s1)N1CCN(c2nc3ccccc3s2)CC1
CCOC(=O)c1cccc(NS(=O)(=O)c2ccc(NC(C)=O)cc2)c1
O=C(Nc1ccc(CN2CCS(=O)(=O)CC2)cc1)c1ccc(C(F)(F)F)cc1
O=C(Nc1cc2c3c(c1)CC(=O)N3CCC2)c1ccc(Cl)cc1
C=CC[n+]1c(-c2ccc(C)cc2)csc1NNC(=O)Nc1ccccc1
Cc1noc(C)c1S(=O)(=O)N(C)C[C@H]1Oc2ccc(NC(=O)Nc3ccccc3)cc2CC(=O)N([C@H](C)CO)C[C@H]1C
N#C/C(=N\Nc1ccc(Cl)cc1)C(=O)c1ccccc1
CCCn1c(=S)[nH]c2cc(C(=O)N3CCCC(C(=O)OCC)C3)ccc2c1=O (centres undefined)
CN(C(=O)c1cccc(NC(=O)Cc2cccc(NC(=O)C3CCCN(C(=O)C4CCC4)C3)c2)c1)C1CCC1 (centres undefined)
COc1ccc(S(=O)(=O)N2CCCCC2)cc1NC(=O)CN(Cc1ccco1)Cc1ccco1
O=C(COC(=O)c1ncc(Cl)c(Cl)c1Cl)NCc1cccs1
CCc1cc2c(NCc3ccco3)ncnc2s1
COc1ccc(-c2cc(=O)oc3c(C)c(O)ccc23)cc1
COc1cccc(S(=O)(=O)N(C)C[C@H]2Oc3cc(C#CCC(C)C)ccc3S(=O)(=O)N([C@H](C)CO)C[C@H]2C)c1
COc1cccc(S(=O)(=O)N(C)C[C@@H]2Oc3cc(C#CCC(C)C)ccc3S(=O)(=O)N([C@H](C)CO)C[C@@H]2C)c1
COc1ccc(OC)c(-c2cc(C(=O)Nc3c(C)nn(Cc4ccc(Cl)cc4)c3C)no2)c1
CC(Cl)=CCn1c(NCCc2ccccc2)nc2c1c(=O)n(C)c(=O)n2C
C[C@@H]1CN([C@@H](C)CO)C(=O)c2cc(NC(=O)c3ccncc3)ccc2O[C@H]1CN(C)Cc1ccncc1
C[C@@H]1CN([C@@H](C)CO)C(=O)c2cc(NC(=O)c3ccncc3)ccc2O[C@@H]1CN(C)Cc1ccncc1
CCCCNC(=O)C[C@H]1C[C@@]2(C(=O)OC)C(=C[C@H](C(C)(C)C)O[C@@H]2C)N(Cc2ccc3c(c2)OCO3)C1=O
COCCn1c(=S)[nH]c2cc(C(=O)N3CCN(Cc4ccc5c(c4)OCO5)CC3)ccc2c1=O
CC(C)OCCCn1c(=S)[nH]c2ccc(N3CCOCC3)cc2c1=O
O=S(=O)(c1ccccc1Cl)N1CCCC1c1nc(-c2ccc(Cl)cc2)no1 (centres undefined)
O=C(C[C@@H]1C=C[C@@H](NC(=O)Nc2ccc3c(c2)OCO3)[C@H](CO)O1)NCc1ccc(F)cc1
CCS(=O)(=O)N[C@H]1CC[C@@H](CC(=O)NCc2ccc(Cl)cc2)O[C@@H]1CO
Nc1c(S(=O)(=O)c2ccccc2)cnc2c(-c3ccc(F)cc3)cnn12
COc1ccc(OC)c(NC(=O)COc2ccc3c(c2)CCC3)c1
COc1ccc(S(=O)(=O)NNC(=O)C2Cc3c(ccc4ccccc34)O2)cc1 (centres undefined)
COc1ccc(CCCC(=O)NCCc2ccccc2)c(C)c1
COc1ccc(CCNC(=O)COC(=O)c2cccn2C)cc1
Cc1[nH]nc2c1C1(C(=O)N(Cc3ccc(Cl)cc3)c3ccccc31)C(C#N)=C(N)O2 (centres undefined)
Cc1ccccc1OCCCCn1cnc2ccccc21
O=C(Nc1ccncc1)c1ccc(Cl)c(S(=O)(=O)N2CCc3ccccc32)c1
Cc1ccc(C(=O)NCc2ccccn2)cc1S(=O)(=O)N1CCCCC1
COc1cccc(/C=N/NC(=O)CC2C(=O)NN=C2C)c1O (centres undefined)
O=C(C[C@@H]1CC[C@@H](NC(=O)c2ccncc2)[C@H](CO)O1)NCCc1ccncc1
CN(C)CC(=O)Nc1ccc2c(c1)[C@H]1C[C@H](CC(=O)NCc3cccc(F)c3)O[C@@H](CO)[C@H]1O2
CC(C)n1c(NCCc2ccccc2)nc2c1c(=O)n(C)c(=O)n2C
CCCCn1c(CN(C)Cc2ccccc2)nc2c1c(=O)n(C)c(=O)n2C
CC1CN(S(=O)(=O)c2cc(C(=O)NCCC3=CCCCC3)ccc2Cl)CC(C)O1 (centres undefined)
